Measurements: PubChem BioAssay (Tox21)
Several values for one entry are separate records, joined by “and”; a condition that tells them apart may be missing. Equal values may be shown once. A number with no mark means an inactive call. Results filed as inconclusive are left out. A call without a number means that no potency is given here. Activity calls are given as the source filed them. Unless noted, calls follow the shape of the dose curve; as a rule, active = well fitted curve in the direction sought with a large enough effect in the repeat runs; inconclusive = weak or mixed curves; inactive = no such curve, though single readings can be large; an effect the other way counts as inactive or inconclusive.

What was measured:
[1] = qHTS assay to identify small molecule agonists of the estrogen receptor alpha (ER-alpha) signaling pathway in the presence of an antagonist - cell viability counter screen (AID 1259386);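 also: series mostly up to about 92 µM; cells exposed to compounds for 22 h at 37 °C before the viability read; nearly all actives have a fitted effect of over 30% in size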
How it was run: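 Viability counter screen using VM7Luc4E2 (full-length ER-alpha, four ERE-luciferase). The cells were treated with compounds alongside ICI-182,780 10.0nM for 22hr, and live-cell protease fluorescence was quantified with CellTiter-Fluor.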

[2] = biological target: Progesterone receptor (Homo sapiens) (UniProt P06401); experiment: qHTS assay to identify small molecule agonists of the progesterone receptor (PR) signaling pathway (AID 1346784; calls by dose curve; also: nearly all actives have a fitted effect of over 30% in size)
Sequence of Progesterone receptor (Homo sapiens) (P06401 whole entry, looked up): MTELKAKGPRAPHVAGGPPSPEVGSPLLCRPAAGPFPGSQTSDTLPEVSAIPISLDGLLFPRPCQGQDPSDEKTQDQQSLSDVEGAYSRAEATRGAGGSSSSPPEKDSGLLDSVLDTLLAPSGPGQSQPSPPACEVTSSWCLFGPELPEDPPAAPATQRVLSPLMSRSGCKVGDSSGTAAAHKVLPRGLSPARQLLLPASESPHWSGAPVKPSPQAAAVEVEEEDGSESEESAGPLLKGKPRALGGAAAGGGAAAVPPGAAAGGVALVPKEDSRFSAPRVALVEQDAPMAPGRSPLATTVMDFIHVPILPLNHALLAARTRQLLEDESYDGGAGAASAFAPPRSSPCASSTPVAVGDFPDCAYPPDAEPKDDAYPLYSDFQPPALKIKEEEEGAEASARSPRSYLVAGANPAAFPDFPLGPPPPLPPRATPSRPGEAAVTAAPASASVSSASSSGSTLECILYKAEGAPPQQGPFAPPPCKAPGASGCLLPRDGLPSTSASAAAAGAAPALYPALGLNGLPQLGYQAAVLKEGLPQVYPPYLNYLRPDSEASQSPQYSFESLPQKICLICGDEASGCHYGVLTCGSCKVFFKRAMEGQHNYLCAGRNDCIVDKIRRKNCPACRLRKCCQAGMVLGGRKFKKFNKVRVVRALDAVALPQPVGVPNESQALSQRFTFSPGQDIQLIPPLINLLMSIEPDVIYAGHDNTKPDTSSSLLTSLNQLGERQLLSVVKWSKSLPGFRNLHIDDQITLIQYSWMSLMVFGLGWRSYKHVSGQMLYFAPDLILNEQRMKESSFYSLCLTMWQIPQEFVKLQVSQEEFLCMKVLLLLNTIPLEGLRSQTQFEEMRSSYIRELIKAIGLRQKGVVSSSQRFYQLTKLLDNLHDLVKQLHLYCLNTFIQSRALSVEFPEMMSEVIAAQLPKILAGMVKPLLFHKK
How it was run: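 Reporter assay, GripTite PR-UAS-bla HEK 293T cells: 16 hr exposure to DMSO-dissolved compounds at 37C, 5% CO2, in steroid-depleted (2% charcoal-stripped FBS) medium; beta-lactamase measured by FRET fluorescence.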

[3] = biological target: Progesterone receptor (Homo sapiens) (UniProt P06401); experiment: qHTS assay to identify small molecule antagonists of the progesterone receptor (PR) signaling pathway (AID 1346795; active = well fitted inhibition curve with a large enough effect in the signal ratio in the repeat runs, not every such curve was filed as active; the % refers to the signal ratio)
How it was run: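 Stimulus R5020 at 1 nM final; cells HEK293T PR-UAS-bla; medium with 2% charcoal-stripped FBS; compound exposure 16 hr at 37C, 5% CO2; detection by FRET beta-lactamase substrate, 2 hr, room temperature.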

[4] = qHTS assay to identify small molecule antagonists of the progesterone receptor (PR) signaling pathway - cell viability counter screen (AID 1346798); also: series mostly up to about 92 µM; nearly all actives have a fitted effect of over 50% in size
How it was run: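 In the same plates used for the beta-lactamase readout, cell viability of compound- and R5020-treated PR-UAS-bla HEK293T cells (16 hr, 37C) was assessed by CellTiter-Glo luminescence.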

[5] = qHTS assay to identify small molecule agonists of the progesterone receptor (PR) signaling pathway - cell viability counter screen (AID 1346799; calls by dose curve; also: nearly all actives have a fitted effect of over 45% in size; also: potency is read from the fitted curve at half-maximal effect)
How it was run: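 Multiplexed viability read: CellTiter-Glo luminescence, 30 min RT, following LiveBLAzer FRET measurement on PR-UAS-bla HEK293T cells exposed to compounds 16 hr.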

[6] = qHTS assay to identify small molecule antagonists of the TGF-beta/Smad signaling pathway - cell viability counter screen (AID 1346824); also: nearly all actives have a fitted effect of over 50% in size
How it was run: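 Cytotoxicity counter-screen run in the same wells as the beta-lactamase Smad reporter read: CellTiter-Glo luminescence after 30 min at room temperature. HEK 293T SBE-bla cells had 5 hr compound exposure at 37 C with TGF-beta1 (0.25 ng/mL stock).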

[7] = biological target: Thyrotropin-releasing hormone receptor (Homo sapiens) (UniProt P34981); experiment: qHTS assay to identify small molecule antagonists of the thyrotropin-releasing hormone receptor (TRHR) signaling pathway (AID 1346877; active = well fitted inhibition curve with a large enough effect in the repeat runs, not every such curve was filed as active; also: series mostly up to about 51 µM)
Sequence of Thyrotropin-releasing hormone receptor (Homo sapiens) (P34981 whole entry, looked up): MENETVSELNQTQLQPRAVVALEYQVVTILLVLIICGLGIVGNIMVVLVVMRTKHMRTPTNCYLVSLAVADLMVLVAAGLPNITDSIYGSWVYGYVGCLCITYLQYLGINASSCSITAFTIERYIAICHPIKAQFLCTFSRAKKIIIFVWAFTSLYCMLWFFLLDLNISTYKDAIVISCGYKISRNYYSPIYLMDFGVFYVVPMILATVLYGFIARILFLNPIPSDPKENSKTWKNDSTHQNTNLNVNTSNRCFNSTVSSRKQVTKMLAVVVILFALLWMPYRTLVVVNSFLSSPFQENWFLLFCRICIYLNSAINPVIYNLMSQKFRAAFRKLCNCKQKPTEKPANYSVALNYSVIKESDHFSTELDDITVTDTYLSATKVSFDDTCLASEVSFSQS
How it was run: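 Following an 18 h incubation at 37 °C and a 2 h calcium dye load, TRHR-HEK293 cells were exposed to compound (5 min, room temperature) and challenged with TRH, 1 nM final.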

[8] = biological target: Thyrotropin-releasing hormone receptor (Homo sapiens) (UniProt P34981); experiment: qHTS assay to identify small molecule agonists of the thyrotropin-releasing hormone receptor (TRHR) signaling pathway (AID 1346891; calls by dose curve; also: series mostly up to about 58 µM)
How it was run: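 Readout was intracellular calcium fluorescence in TRHR-Hek293 cells. Cells were incubated 18 h, dye-loaded 2 h at 37 °C, and treated with compound in agonist mode.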

[9] = Human pregnane X receptor (PXR) small molecule agonists, qHTS cell viability counter screen (AID 1346977); also: nearly all actives have a fitted effect of over 50% in size; also: potency is read from the fitted curve at half-maximal effect
How it was run: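 In each well, the PXR reporter HepG2 line was checked for viability: CellTiter-Fluor reagent added 23hr post-dosing, fluorescence read after 1hr incubation at 37C.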

[10] = Caspase-3/7 induction in HepG2 cells by small molecules, qHTS assay (AID 1346978); also: nearly all actives have a fitted effect of over 15% in size
How it was run: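 Caspase-3/7 induction was measured by Caspase-Glo 3/7 luminescence (30 min, room temperature) after a 17 hr compound exposure of wild-type HepG2 cells seeded at 2,000 per well and pre-incubated 5 hr.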

[11] = Caspase-3/7 induction in CHO-K1 cells by small molecules, qHTS assay (AID 1346980); also: nearly all actives have a fitted effect of over 15% in size
How it was run: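 Luminescent Caspase-Glo 3/7 read (30min, room temperature) quantified apoptosis induction. Cells were wild-type CHO-K1, treated with compound for 17hr at 37 C and 5% CO2.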

[12] = Caspase-3/7 induction in HepG2 cells by small molecules, qHTS cell viability counter screen (AID 1346981); also: series mostly up to about 92 µM; nearly all actives have a fitted effect of over 30% in size
How it was run: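 Viability determined by CellTiter-Fluor fluorescence in HepG2 wells also used for the luminescent Caspase-Glo 3/7 read. Compounds were present for 16 hr at 37 C, 5% CO2 before reagent addition.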

[13] = biological target: Nuclear receptor subfamily 1 group I member 2 (Homo sapiens) (UniProt O75469); experiment: Human pregnane X receptor (PXR) small molecule agonists, qHTS assay (AID 1346982); also: nearly all actives have a fitted effect of over 35% in size; also: potency is read from the fitted curve at half-maximal effect
Sequence of Nuclear receptor subfamily 1 group I member 2 (Homo sapiens) (O75469 whole entry, looked up): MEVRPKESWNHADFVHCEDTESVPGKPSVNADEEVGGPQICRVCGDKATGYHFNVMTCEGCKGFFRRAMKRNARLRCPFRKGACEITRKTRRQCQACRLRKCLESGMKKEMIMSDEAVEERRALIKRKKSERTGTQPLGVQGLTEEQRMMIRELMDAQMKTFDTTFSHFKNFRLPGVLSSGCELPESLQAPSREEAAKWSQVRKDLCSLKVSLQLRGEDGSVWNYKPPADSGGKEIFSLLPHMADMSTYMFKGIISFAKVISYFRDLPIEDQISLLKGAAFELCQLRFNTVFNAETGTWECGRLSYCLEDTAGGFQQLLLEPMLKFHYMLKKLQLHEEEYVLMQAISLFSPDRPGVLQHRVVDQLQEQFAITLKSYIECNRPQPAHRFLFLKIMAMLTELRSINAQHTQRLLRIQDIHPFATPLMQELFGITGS
How it was run: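 Compound-induced hPXR transactivation of a CYP3A4 luciferase reporter was scored in HepG2 PXR-Luc cells over 24 hr at 37 C, 5% CO2, by luminescence.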

[14] = biological target: Acetylcholinesterase (Homo sapiens) (UniProt P22303); experiment: Acetylcholinesterase (AChE) small molecule antagonists: colormetric cell-based qHTS assay (AID 1347395; calls by dose curve; also: nearly all actives have a fitted effect of over 30% in size; also: potency is read from the fitted curve at half-maximal effect)
Sequence of Acetylcholinesterase (Homo sapiens) (P22303 whole entry, looked up): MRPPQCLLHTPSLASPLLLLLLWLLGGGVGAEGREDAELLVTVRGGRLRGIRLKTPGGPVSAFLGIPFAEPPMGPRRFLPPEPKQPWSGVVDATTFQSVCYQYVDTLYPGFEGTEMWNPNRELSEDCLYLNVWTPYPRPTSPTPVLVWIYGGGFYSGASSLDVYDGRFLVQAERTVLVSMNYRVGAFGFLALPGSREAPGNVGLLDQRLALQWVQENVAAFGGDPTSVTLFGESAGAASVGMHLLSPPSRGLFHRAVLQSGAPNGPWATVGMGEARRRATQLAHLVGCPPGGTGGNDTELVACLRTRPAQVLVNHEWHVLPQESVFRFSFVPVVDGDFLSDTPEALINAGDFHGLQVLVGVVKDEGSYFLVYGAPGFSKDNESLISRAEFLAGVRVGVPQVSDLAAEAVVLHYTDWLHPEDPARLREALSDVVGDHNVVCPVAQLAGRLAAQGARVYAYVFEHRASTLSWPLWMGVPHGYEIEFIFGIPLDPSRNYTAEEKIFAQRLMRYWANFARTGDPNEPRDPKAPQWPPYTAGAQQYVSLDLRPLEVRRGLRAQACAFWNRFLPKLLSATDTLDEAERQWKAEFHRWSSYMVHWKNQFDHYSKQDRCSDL
How it was run: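 After overnight attachment at 37 C, SH-SY5Y cells get 30 min compound exposure; detection cocktail (acetylthiocholine, DTNB) then incubates 90 min at 37 C, and absorbance reflects AChE-generated thiocholine.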

[15] = biological target: Acetylcholinesterase (Homo sapiens) (UniProt P22303); experiment: Acetylcholinesterase (AChE) small molecule antagonists: enzyme-based qHTS assay (AID 1347397; calls by dose curve; also: nearly all actives have a fitted effect of over 55% in size; also: potency is read from the fitted curve at half-maximal effect); conditions: Potency: AChE enzyme activity inhibition
How it was run: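 Absorbance-based detection of thiocholine with DTNB served as the read-out. Recombinant human AChE was exposed to compound for 30 min at RT before a 10 min RT incubation with acetylthiocholine.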

[16] = qHTS assay to identify small molecule agonists of the TGF-beta/Smad signaling pathway - cell viability counter screen (AID 1346829); also: top concentration of the series differs between compounds; nearly all actives have a fitted effect of over 45% in size
How it was run: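 SBE-bla HEK 293T cells plated overnight, compound exposure 5 hr at 37 C. Viability read in the same wells by CellTiter-Glo luminescence after 30 min at room temperature, following the beta-lactamase read.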

[17] = qHTS assay to identify small molecule agonists of the TGF-beta/Smad signaling pathway (AID 1346859; active = well fitted activation curve with a large enough effect in the signal ratio in the repeat runs, not every such curve was filed as active; the % refers to the signal ratio; also: series mostly up to about 77 µM)
How it was run: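 Screening used HEK 293T SBE-bla cells at 4,000/well. Test agents: 5 hr, 37 C. Detection: FRET substrate, 2 hr RT, then excitation 405 nm with emissions at 460 and 530 nm.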

[18] = Caspase-3/7 induction in CHO-K1 cells by small molecules, qHTS cell viability counter screen (AID 1346979); also: nearly all actives have a fitted effect of over 35% in size; also: potency is read from the fitted curve at half-maximal effect
How it was run: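 Following a 5hr settling period, CHO-K1 cells at 1,500 per well received DMSO-dissolved compounds. Cell viability was quantified 16hr later by CellTiter-Fluor fluorescence, measured after 1hr with reagent at 37C.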

[19] = biological target: Nuclear receptor subfamily 1 group I member 2 (Rattus norvegicus) (UniProt Q9R1A7); experiment: Rat pregnane X receptor (rPXR) activation by small molecules, qHTS assay (AID 1346983); conditions: rPXR luciferase reporter cells, One-Glo luminescence, 24 h; max activation: active compounds read high; also: nearly all actives have a fitted effect of over 20% in size
Sequence of Nuclear receptor subfamily 1 group I member 2 (Rattus norvegicus) (Q9R1A7 whole entry, looked up): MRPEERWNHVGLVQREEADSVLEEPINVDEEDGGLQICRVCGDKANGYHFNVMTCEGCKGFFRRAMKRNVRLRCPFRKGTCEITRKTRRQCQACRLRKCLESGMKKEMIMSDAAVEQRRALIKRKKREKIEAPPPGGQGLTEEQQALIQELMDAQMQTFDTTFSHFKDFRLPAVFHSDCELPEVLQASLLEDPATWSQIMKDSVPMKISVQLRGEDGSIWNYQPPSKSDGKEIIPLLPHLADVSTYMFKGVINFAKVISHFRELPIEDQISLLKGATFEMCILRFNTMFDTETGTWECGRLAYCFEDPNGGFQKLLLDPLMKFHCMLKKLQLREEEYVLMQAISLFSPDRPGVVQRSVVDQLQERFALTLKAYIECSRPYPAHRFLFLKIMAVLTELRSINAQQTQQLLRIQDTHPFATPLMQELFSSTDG
How it was run: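 Luminescent readout (One-Glo luciferase, 30 min room temperature) followed 24 hr compound treatment at 37 C of rPXR cells plated 2,000 per well and preincubated 5hr; qHTS format with compounds delivered in DMSO.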

| Structure (SMILES) | Potency [1] | Potency [2] | Potency [3] | Potency [4] | Potency [5] | Potency [6] | Potency [7] | Potency [8] | Potency [9] | Potency [10] | Potency [11] | Potency [12] | Potency [13] | Potency [14] | Potency [15] | Potency [16] | outcome [17] | Potency [18] | max activation [19] |
| --- | --- | --- | --- | --- | --- | --- | --- | --- | --- | --- | --- | --- | --- | --- | --- | --- | --- | --- | --- |
| O=C(O)COc1ccc(Cl)cc1 | inactive | inactive | inactive | inactive | inactive | inactive | inactive | inactive | inactive | inactive | inactive | inactive | inactive | inactive | inactive |  |  |  |  |
| CCN(C)N=O | inactive | inactive | inactive | inactive | inactive | inactive |  |  | inactive | inactive |  | inactive | inactive | inactive | inactive | inactive | inactive | inactive |  |
| CCCCN(N=O)C(=N)N[N+](=O)[O-] | inactive | inactive | inactive | inactive | inactive | inactive |  | inactive |  | inactive | inactive |  | inactive | inactive | inactive | inactive | inactive | 62.4 µM (active) |  |
| C=CCC1([C@H](C)CCC)C(=O)NC(=O)NC1=O | inactive | inactive | inactive | inactive | inactive | inactive | inactive | inactive | inactive | inactive |  | inactive | inactive | inactive | inactive |  | inactive | inactive |  |
| C=CCN1CC[C@]23c4c5ccc(O)c4O[C@H]2C(=O)CC[C@@]3(O)[C@H]1C5 | inactive | inactive | inactive | inactive | inactive | inactive |  |  | inactive |  |  | inactive |  |  |  | inactive | inactive | inactive | -2.21% and -3.34% |
| CC(C)(CCl)C(=O)Cl | inactive | inactive | inactive |  | 48.5 µM (active) | inactive | inactive | inactive | inactive | inactive | inactive |  |  | inactive | inactive | inactive | inactive | inactive |  |
| CN1C[C@H](CNC(=O)OCc2ccccc2)C[C@@H]2c3cccc4c3c(cn4C)C[C@H]21 | inactive | inactive | inactive |  |  | inactive | inactive | inactive | 26.6 µM (active) | inactive | inactive |  | inactive | 3.47 µM (active) | 7.76 µM (active) | inactive | inactive |  |  |
| CCOc1ccc(C(C)(C)COCc2cccc(Oc3ccccc3)c2)cc1 | inactive | inactive | inactive |  |  | inactive |  | inactive | inactive |  |  |  |  | inactive | inactive |  | inactive | inactive |  |
| CCCCN=C=O | inactive | inactive | inactive |  | inactive | inactive | inactive | inactive | inactive | inactive | inactive | inactive | inactive | inactive | inactive | inactive | inactive | inactive |  |
| NC(=O)CI | inactive | inactive |  | inactive | inactive | inactive | inactive | inactive | inactive | inactive | inactive | inactive | 69.1 µM (active) | inactive | inactive | inactive | inactive | inactive |  |
| C=CC(C)=O | inactive | inactive |  | inactive | inactive | inactive | inactive |  | inactive |  | inactive | inactive | inactive | inactive | inactive | inactive | inactive | inactive |  |
| CCOP(=S)(OCC)SCSCC | inactive | inactive |  | inactive | inactive | inactive |  | inactive | inactive | inactive | inactive | inactive | inactive | 63.3 µM (active) | inactive | inactive | inactive | inactive |  |
| CCCCCCCCCCOC(=O)c1ccccc1C(=O)OCCCCCCCCCC | inactive | inactive |  | inactive | inactive | inactive | inactive |  | inactive | inactive | inactive | inactive | inactive | inactive | inactive | inactive | inactive | inactive |  |
| O=[N+]([O-])c1ccccc1CCl | inactive | inactive |  | inactive | inactive | inactive | inactive | inactive | inactive |  |  | inactive | 0.0039 µM (active) | inactive | inactive | inactive | inactive | inactive |  |
